Test results: PubChem BioAssay (EPA / NIEHS)
Results filed as inconclusive are left out. Calls of active or inactive are those of the source. How the source made its calls: active means hit-call score of the fitted dose curve at least 0.9, where 1 is the maximum; inconclusive means response in the unintended direction; inactive means score below 0.9.

How the values were obtained:
[1] = TOX21_p53_BLA_p2_viability: Viability Assessment in the Tox21 HCT-116 p53 Agonism Beta-lactamase Assay, Phase 2 (AID 2283591);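 further: compound exposure lasted 16 h at 37 °C; actives lower the ATP signal meaning cytotoxicity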
Outline: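 HCT-116 p53-bla cells (4000/well) rested 5 h at 37C, then received compounds in DMSO (217-fold dilution) for 16 h at 37C, 5% CO2. After the CCF4 read, CellTiter-Glo was added; ATP luminescence was read after 30 min at room temperature.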

[2] = biological target: Cellular tumor antigen p53 (Homo sapiens) (UniProt P04637); test: TOX21_p53_BLA_p2_ratio: Tox21 HCT-116 p53 Agonism Beta-lactamase Assay, Ratio, Phase 2 (AID 2283592)
Sequence of Cellular tumor antigen p53 (Homo sapiens) (P04637 whole entry, looked up): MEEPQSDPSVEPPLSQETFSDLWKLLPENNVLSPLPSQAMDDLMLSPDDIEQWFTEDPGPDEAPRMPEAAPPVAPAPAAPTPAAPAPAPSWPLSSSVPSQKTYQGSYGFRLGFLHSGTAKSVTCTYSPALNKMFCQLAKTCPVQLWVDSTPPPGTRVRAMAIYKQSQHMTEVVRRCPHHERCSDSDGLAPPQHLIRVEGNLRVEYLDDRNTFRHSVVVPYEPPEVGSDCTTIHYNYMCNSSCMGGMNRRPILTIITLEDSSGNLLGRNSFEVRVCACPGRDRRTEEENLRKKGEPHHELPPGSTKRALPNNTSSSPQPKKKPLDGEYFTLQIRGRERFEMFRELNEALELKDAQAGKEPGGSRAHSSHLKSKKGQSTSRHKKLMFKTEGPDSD
Outline: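 DMSO-normalized, positive-direction endpoint derived from the 460 nm/530 nm FRET ratio in HCT116 p53 beta-lactamase reporter cells exposed 16 h at 37C and loaded with CCF4-AM for 2 h.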

[3] = TOX21_p53_BLA_p3_viability: Viability Assessment in the Tox21 HCT-116 p53 Agonism Beta-lactamase Assay, Phase 3 (AID 2283593);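 further: cells exposed to compound for 16 h before reading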
Outline: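 HCT-116 cells (4000/well) rested 5 h at 37C, then got DMSO compounds by pin tool (217-fold dilution) for 16 h at 37C, 5% CO2. After the bla read, CellTiter-Glo was added and luminescence read at 30 min, room temperature.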

[4] = biological target: Cellular tumor antigen p53 (Homo sapiens) (UniProt P04637); test: TOX21_p53_BLA_p3_ratio: Tox21 HCT-116 p53 Agonism Beta-lactamase Assay, Ratio, Phase 3 (AID 2283596)
Outline: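 Cells were seeded at 4000/well, rested 5 h at 37C, then dosed with DMSO compound solutions (217-fold dilution) for 16 h. CCF4-AM substrate was loaded for 2 h at room temperature, and the 460/530 nm emission ratio was fitted for gain of signal versus DMSO.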

[5] = TOX21_p53_BLA_p4_viability: Viability Assessment in the Tox21 HCT-116 p53 Agonism Beta-lactamase Assay, Phase 4 (AID 2283597);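 further: hits lower the luminescence signal meaning cytotoxicity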
Outline: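 In this multiplexed secondary endpoint, HCT116 cells (4000 per well, compound at 5 h, 16 h treatment) received CellTiter-Glo after the beta-lactamase read. Luminescence after 30 min RT reflects ATP, and falling signal marks cytotoxicity.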

[6] = biological target: Cellular tumor antigen p53 (Homo sapiens) (UniProt P04637); test: TOX21_p53_BLA_p5_ratio: Tox21 HCT-116 p53 Agonism Beta-lactamase Assay, Ratio, Phase 5 (AID 2283599)
Outline: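 HCT-116 cells carrying a p53-inducible beta-lactamase reporter were seeded at 4000 cells/well and dosed after 5 h with compound in DMSO (217-fold dilution). After 16 h at 37C, CCF4-AM substrate was added for 2 h, and the 460/530 nm emission ratio was scored as gain-of-signal versus DMSO.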

[7] = TOX21_p53_BLA_p5_viability: Viability Assessment in the Tox21 HCT-116 p53 Agonism Beta-lactamase Assay, Phase 5 (AID 2283600)
Outline: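 Here cell health was gauged by ATP levels in wells holding 4000 cells, each treated 16 h with DMSO-delivered compounds at 217-fold dilution; reduced luminescence marked toxicity.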

[8] = biological target: Cellular tumor antigen p53 (Homo sapiens) (UniProt P04637); test: TOX21_p53_BLA_p4_ratio: Tox21 HCT-116 p53 Agonism Beta-lactamase Assay, Ratio, Phase 4 (AID 2283601)
Outline: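 HCT116 cells carrying an inducible beta-lactamase reporter were plated at 4000 cells/well, rested 5 h, then exposed to compounds in DMSO (217-fold dilution) for 16 h at 37C. CCF4-AM substrate was loaded 2 h at room temperature; 460/530 nm emission ratio scored gain-of-signal versus DMSO.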

Measured: AC50

C[C@@H](O[C@H]1OCCN(Cc2n[nH]c(=O)[nH]2)[C@H]1c1ccc(F)cc1)c1cc(C(F)(F)F)cc(C(F)(F)F)c1
active: [1] 31.3 µM | [3] 33.4 µM | [5] 29.1 µM | [6] 34.2 µM | [7] 37.5 µM | [8] 35.1 µM
inactive: [2] | [4]

Cc1ccc2c(Cl)cc(Cl)c(O)c2n1
active: [1] 7.81 µM | [3] 12.2 µM | [5] 13.7 µM | [6] 25.9 µM | [8] 33.1 µM
inactive: [2] | [4] | [7]

Clc1cc(Cl)c(OCC#CI)cc1Cl
active: [2] 33.7 µM | [5] 23 µM | [6] 39.7 µM
inactive: all other assays above

Cc1c(C)n(Cc2ccccc2)c2ccc(C(=O)OCCN(C)C)cc12
active: [5] 18.3 µM
inactive: all other assays above

OC[C@]1(O)OC[C@@H](O)[C@H](O)[C@@H]1O
inactive: all assays above

O=C(Nc1ncc([N+](=O)[O-])s1)c1cccs1
active: [2] 25 µM | [3] 8.44 µM | [5] 13.4 µM
inactive: all other assays above

O=C(CCCN1CCC(O)(c2ccc(Br)cc2)CC1)c1ccc(F)cc1
inactive: all assays above

N=C(N)c1ccc(OCCCOc2ccc(C(=N)N)cc2)cc1
inactive: all assays above

CC1CC(OC(=O)C(O)c2ccccc2)CC(C)(C)C1 (stereo unspecified)
inactive: all assays above

O=C1CCc2ccc(OCCCCN3CCN(c4cccc(Cl)c4Cl)CC3)cc2N1
active: [3] 23 µM | [7] 23 µM
inactive: all other assays above

COc1cc([C@@H]2c3cc4c(cc3C(O[C@@H]3O[C@@H]5COC(c6cccs6)O[C@H]5[C@H](O)[C@H]3O)C3COC(=O)[C@@H]32)OCO4)cc(OC)c1O (stereo partly specified)
active: [2] 0.717 µM | [4] 0.939 µM | [6] 0.886 µM | [8] 0.841 µM
inactive: all other assays above

CC1=CC(C)(C)Nc2ccccc21
inactive: all assays above

CN(C)c1nc(N(C)C)nc(N(C)C)n1
inactive: all assays above

CN(C)CCCN1c2ccccc2Sc2ccc(C(F)(F)F)cc21
active: [4] 11.1 µM | [5] 36.2 µM | [8] 10.1 µM
inactive: all other assays above

Cc1cnc(C(=O)O)c[n+]1[O-]
inactive: all assays above

C=CC(=O)O
inactive: all assays above

CC[C@@H](C(=O)O)[C@@H]1O[C@@H]([C@@H](C)[C@H](O)[C@H](C)C(=O)[C@H](CC)[C@H]2O[C@]3(C=C[C@@H](O)[C@]4(CC[C@@](C)([C@H]5CC[C@](O)(CC)[C@H](C)O5)O4)O3)[C@H](C)C[C@@H]2C)[C@@H](C)C[C@@H]1C
active: [2] 4.53 µM | [4] 7.64 µM | [6] 7.63 µM | [8] 5.21 µM
inactive: [1] | [3] | [5] | [7]

Nc1ccc(N)c2ccccc12
inactive: [4]
active: [1] 46 µM | [2] 16.5 µM | [3] 3.49 µM | [5] 46 µM | [6] 86 µM | [7] 46 µM | [8] 13.5 µM

Nc1cc(S(=O)(=O)O)cc2cc(S(=O)(=O)O)cc(O)c12
inactive: all assays above

Cc1c(Cl)cccc1Nc1ncccc1C(=O)O
inactive: all assays above

C[N+]1(CC2COC(c3ccccc3)(C3CCCCC3)O2)CCCCC1 (stereo unspecified)
inactive: all assays above

CCCCCCCCNC(C)C(O)c1ccc(SC(C)C)cc1 (stereo unspecified)
active: [1] 22.4 µM | [2] 35.8 µM | [3] 15.2 µM | [4] 18.7 µM | [5] 18.3 µM | [6] 23.9 µM | [7] 19 µM | [8] 33.9 µM

O=C(O)c1c(Cl)c(Cl)c(Cl)c(Cl)c1-c1c2cc(I)c(=O)c(I)c-2oc2c(I)c(O)c(I)cc12
active: [1] 37.2 µM | [3] 13.6 µM | [5] 44.1 µM | [8] 43.1 µM
inactive: all other assays above

N=C(N)c1ccc(OCCCOc2ccc(C(=N)N)cc2Br)c(Br)c1
inactive: all assays above

Cc1cc(O)c2c(c1)O[C@@]1(C)CC[C@H]3C(C)(C)CCCC34CO[C@@H]2[C@H]41 (stereo partly specified)
active: [1] 31 µM | [2] 44.2 µM | [3] 34.3 µM | [4] 43.7 µM | [5] 29.6 µM | [6] 30.6 µM | [7] 20.8 µM | [8] 43.4 µM

CC1=C[C@H](O)CC(C)(C)[C@H]1/C=C/C(C)=C/C=C/C(C)=C/C=C/C=C(C)/C=C/C=C(C)/C=C/C1=C(C)C[C@@H](O)CC1(C)C
inactive: [1] | [2] | [3]
active: [4] 39.9 µM | [5] 35.3 µM | [6] 38.4 µM | [7] 43 µM | [8] 34.8 µM

CC1=C(/C=C/C(C)=C/C=C/C(C)=C/C=C/C=C(C)/C=C/C=C(C)/C=C/C2=C(C)C[C@@H](O)CC2(C)C)C(C)(C)C[C@H](O)C1
inactive: [3]
active: [1] 40.1 µM | [2] 38.8 µM | [4] 33.8 µM | [5] 36.6 µM | [6] 38.8 µM | [7] 43.2 µM | [8] 36.4 µM

C1CCCC1.C1CCCC1.[Cl][V][Cl]
active: [5] 40.3 µM
inactive: all other assays above

CN1CCN(CCCN2c3ccccc3Sc3ccc(Cl)cc32)CC1
inactive: [4]
active: [1] 33.8 µM | [2] 43.7 µM | [3] 34.7 µM | [5] 38.3 µM | [6] 43.3 µM | [7] 34.4 µM | [8] 43.7 µM

S=C1NC=NC2N=CNC12 (stereo unspecified)
active: [1] 2.15 µM | [2] 7.37 µM | [3] 2.33 µM | [4] 7.71 µM | [5] 2.3 µM | [6] 6.33 µM | [8] 8.02 µM
inactive: [7]

COc1cc(-c2ccc(-[n+]3nc(-c4ccccc4)nn3-c3ccc([N+](=O)[O-])cc3)c(OC)c2)ccc1-[n+]1nc(-c2ccccc2)nn1-c1ccc([N+](=O)[O-])cc1
active: [1] 13 µM | [2] 19.1 µM | [3] 21.3 µM | [4] 36.5 µM | [5] 11.4 µM | [6] 21.7 µM | [7] 17.6 µM | [8] 18 µM

CCCCCCCCCCCCCCCC(=O)O[C@@H]1[C@@H](O)[C@@H](O)[C@@H]([C@H](NC(=O)[C@@H]2C[C@@H](CCC)CN2C)[C@H](C)Cl)O[C@@H]1SC
inactive: all assays above
